In PubChem BioAssay (Tox21):
Several values for one entry are separate records, joined by “and”; a condition that tells them apart may be missing. Identical values can stand only once. A number with no mark means an inactive call. Records with an inconclusive call do not appear. Entries that show only a call come without a potency. Activity calls are given as the source filed them. Unless noted, calls come from the whole dose curve; as a rule, active = well fitted curve in the direction sought with a large enough effect in the repeat runs; inconclusive = weak or mixed curves; inactive = no such curve, though single readings can be large; an effect the other way counts as inactive or inconclusive.

How the values were obtained:
[1] = qHTS assay to identify small molecule agonists of H2AX - cell viability counter screen (AID 1224847; calls by dose curve; note: nearly all actives have a fitted effect of over 30% in size; note: potency is the fitted concentration of half-maximal effect;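 for activity change, negative = cytotoxicity: wild-type CHO-K1 cells; top concentration of the series differs between compounds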)
Procedure, shortened: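 CHO-K1 wt, 1000 cells/well, o/n 37C; cpds 15 conc, 3 h 37C, 0.76% DMSO; CellTiter-Glo, 30 min RT, luminescence.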

[2] = qHTS assay to identify small molecule antagonists of the estrogen related receptor (ERR) signaling pathway from Tox21 library (AID 1224848); note: nearly all actives have a fitted effect of over 50% in size; note: potency is the fitted concentration of half-maximal effect
Procedure, shortened: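 Antagonist-mode screen of the Tox21 10K library in an NTP-provided ERR reporter cell line; 18 h compound exposure at 37 C, luminescence measured with ONE-Glo.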

[3] = qHTS assay to identify small molecule agonists of the estrogen related receptor (ERR) signaling pathway from Tox21 library (AID 1224849; calls by dose curve; note: nearly all actives have a fitted effect of over 15% in size); conditions: ERR reporter cell line, ONE-Glo luciferase, 18 h
Procedure, shortened: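 ERR reporter cell line (NTP) seeded, rested 6 h at 37 C/5% CO2, then pinned with Tox21 compounds in DMSO. After 18 h at 37 C, ONE-Glo luciferase luminescence was read following 30 min at room temperature.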

[4] = qHTS RealTime-Glo MT Cell Viability Assay in HepG2 cells - 24 hour (AID 1224867); note: nearly all actives have a fitted effect of over 50% in size
Procedure, shortened: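 HepG2 cells were seeded at 600 cells/well together with NanoLuc luciferase and a cell-permeant prosubstrate, preincubated 5 h at 37 C/5% CO2, then pin-dosed with compounds in DMSO. Nonlytic luminescence from viable cells was read at each time point.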

[5] = qHTS RealTime-Glo MT Cell Viability Assay in HEK293 cells - 32 hour (AID 1224868); note: nearly all actives have a fitted effect of over 50% in size; note: potency is the fitted concentration of half-maximal effect; for activity change, negative = cytotoxic: top concentration of the series differs between compounds
Procedure, shortened: (§1)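 HEK293 cells were seeded at 600 cells/well together with NanoLuc luciferase and cell-permeant prosubstrate, preincubated 5 h at 37 C/5% CO2, then given compound in DMSO by pintool. Luminescence from viable-cell prosubstrate reduction was read repeatedly over 40 h.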

[6] = A CellTox Green Cytotoxicity Assay to monitor cytotoxicity in HEK293 cells - 0 hour (AID 1224869); note: nearly all actives have a fitted effect of over 50% in size
Procedure, shortened: (§2)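 HEK293 cells premixed with CellTox Green dye were seeded at 600 cells/well and left 5 h at 37 C/5% CO2 before pin transfer of 23 nL compound in DMSO. Fluorescence from dye bound to dead-cell DNA was read during 40 h treatment.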

[7] = qHTS RealTime-Glo MT Cell Viability Assay in HepG2 cells - 40 hour (AID 1224870); note: nearly all actives have a fitted effect of over 50% in size
Procedure, shortened: (§3)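 Real-time viability: cells seeded at 600 per well together with NanoLuc and cell-permeant prosubstrate, compounds added after 5 h incubation. Luminescence tracked at 0, 8, 16, 24, 32 and 40 h of exposure.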

[8] = A CellTox Green Cytotoxicity Assay to monitor cytotoxicity in HEK293 cells - 40 hour (AID 1224871); note: nearly all actives have a fitted effect of over 45% in size
Procedure, shortened: as §2

[9] = qHTS RealTime-Glo MT Cell Viability Assay in HEK293 cells - 16 hour (AID 1224872); note: nearly all actives have a fitted effect of over 50% in size; note: potency is the fitted concentration of half-maximal effect; for activity change, negative = cytotoxicity: top concentration of the series differs between compounds
Procedure, shortened: as §1

[10] = qHTS RealTime-Glo MT Cell Viability Assay in HepG2 cells - 8 hour (AID 1224873); note: nearly all actives have a fitted effect of over 55% in size
Procedure, shortened: as §3

SMILES: N[C@@H](Cc1cc(I)c(Oc2cc(I)c(O)c(I)c2)c(I)c1)C(=O)O
- Potency [1]: inactive
- Potency [2]: inactive
- activity change, positive = activation ([3]; at 42.5 µM (top of the series)): -1.09% and 0.396%
- outcome [4]: inactive
- Potency [5]: inactive
- outcome [6]: inactive
- outcome [7]: inactive
- Potency [8]: inactive
- Potency [9]: inactive
- outcome [10]: inactive

SMILES: CCCCCCCCCCCCc1ccccc1
- Potency [1]: inactive
- Potency [2]: inactive
- activity change, positive = activation ([3]; at 92.4 µM (top of the series)): 9.43% and 1.83%
- outcome [4]: inactive
- Potency [5]: inactive
- outcome [6]: inactive
- outcome [7]: inactive
- Potency [8]: inactive
- outcome [10]: inactive

SMILES: CC(=O)Nc1cccc(O)c1
- Potency [1]: inactive
- outcome [4]: inactive
- Potency [5]: inactive
- outcome [6]: inactive
- outcome [7]: inactive
- Potency [8]: inactive
- Potency [9]: inactive
- outcome [10]: inactive

SMILES: Cc1cccnc1
- Potency [1]: inactive
- Potency [2]: inactive
- activity change, positive = activation ([3]; at 92.4 µM (top of the series)): 2.78% and 3.63%
- outcome [4]: inactive
- Potency [5]: inactive
- outcome [6]: inactive
- outcome [7]: inactive
- Potency [8]: inactive
- Potency [9]: inactive
- outcome [10]: inactive

SMILES: Cc1ccc2oc(=O)ccc2c1
- Potency [1]: inactive
- outcome [4]: inactive
- Potency [5]: inactive
- outcome [6]: inactive
- outcome [7]: inactive
- Potency [8]: inactive
- Potency [9]: inactive
- outcome [10]: inactive

SMILES: CCCCC(CC)COC(=O)C(C#N)=C(c1ccccc1)c1ccccc1 (stereo unspecified)
- Potency [1]: inactive
- Potency [2]: 23.7 µM (active)
- activity change, positive = activation ([3]; at 42.5 µM (top of the series)): -38.1%
- activity change, positive = activation ([3]; at 92.4 µM (top of the series)): -32.9%
- outcome [4]: inactive
- Potency [5]: inactive
- outcome [6]: inactive
- outcome [7]: inactive
- Potency [8]: inactive
- outcome [10]: inactive

SMILES: CCCCCCCCCC
- Potency [1]: inactive
- outcome [4]: inactive
- Potency [5]: inactive
- outcome [6]: inactive
- outcome [7]: inactive
- Potency [8]: inactive
- Potency [9]: inactive
- outcome [10]: inactive

SMILES: CC(O)COCC(C)O (stereo unspecified)
- Potency [1]: inactive
- outcome [4]: inactive
- Potency [5]: inactive
- outcome [6]: inactive
- outcome [7]: inactive
- Potency [8]: inactive
- Potency [9]: inactive
- outcome [10]: inactive

SMILES: CCCCCCCCCCCCCCO
- Potency [1]: inactive
- outcome [4]: inactive
- Potency [5]: inactive
- outcome [6]: inactive
- outcome [7]: inactive
- Potency [8]: inactive
- Potency [9]: inactive
- outcome [10]: inactive

SMILES: O=P(OC(CCl)CCl)(OC(CCl)CCl)OC(CCl)CCl
- Potency [1]: inactive
- Potency [2]: 48.3 µM (active) and 54.5 µM (active)
- activity change, positive = activation ([3]; at 92.4 µM (top of the series)): -54.2% and -40.7%
- outcome [4]: inactive
- Potency [5]: 24.4 µM (active) and 49 µM (active)
- outcome [6]: inactive
- outcome [7]: inactive
- Potency [8]: inactive
- outcome [10]: inactive

SMILES: CCCCC(CC)CO (stereo unspecified)
- Potency [1]: inactive
- outcome [4]: inactive
- Potency [5]: inactive
- outcome [6]: inactive
- outcome [7]: inactive
- Potency [8]: inactive
- Potency [9]: inactive
- outcome [10]: inactive

SMILES: Cc1ccc(S(N)(=O)=O)cc1
- Potency [1]: inactive
- outcome [4]: inactive
- Potency [5]: inactive
- outcome [6]: inactive
- outcome [7]: inactive
- Potency [8]: inactive
- Potency [9]: inactive
- outcome [10]: inactive

SMILES: C=C(C)C(=O)Nc1ccc(Cl)c(Cl)c1
- Potency [1]: 102 µM (active)
- outcome [4]: inactive
- Potency [5]: 19.7 µM (active) and 21.8 µM (active)
- outcome [6]: inactive
- outcome [7]: inactive
- Potency [8]: inactive
- Potency [9]: 22.1 µM (active) and 21.8 µM (active)
- outcome [10]: inactive

SMILES: O=C(O)c1cc(O)c(O)c(O)c1
- Potency [1]: inactive
- outcome [4]: inactive
- Potency [5]: inactive
- outcome [6]: inactive
- outcome [7]: inactive
- Potency [8]: inactive
- Potency [9]: inactive
- outcome [10]: inactive

SMILES: CN(C)CCC(c1ccc(Cl)cc1)c1ccccn1 (stereo unspecified)
- Potency [1]: inactive
- outcome [4]: inactive
- Potency [5]: inactive
- outcome [6]: inactive
- outcome [7]: inactive
- Potency [8]: inactive
- Potency [9]: inactive
- outcome [10]: inactive

SMILES: CCCCC(CC)COC(=O)CCCCC(=O)OCC(CC)CCCC (stereo unspecified)
- Potency [1]: inactive
- outcome [4]: inactive
- Potency [5]: inactive
- outcome [6]: inactive
- outcome [7]: inactive
- Potency [8]: inactive
- outcome [10]: inactive

SMILES: CC(C)(C)[C@@H](O)[C@@H](Cc1ccc(Cl)cc1)n1cncn1
- Potency [1]: inactive
- outcome [4]: inactive
- outcome [6]: inactive
- outcome [7]: inactive
- Potency [8]: inactive
- outcome [10]: inactive

SMILES: O=C=NCCCCCCN=C=O
- Potency [1]: inactive
- outcome [4]: inactive
- Potency [5]: inactive
- outcome [6]: inactive
- outcome [7]: inactive
- Potency [8]: inactive
- outcome [10]: inactive

SMILES: Cc1ccc(N(C)C)cc1
- Potency [1]: inactive
- outcome [4]: inactive
- Potency [5]: inactive
- outcome [6]: inactive
- outcome [7]: inactive
- Potency [8]: inactive
- Potency [9]: inactive
- outcome [10]: inactive

SMILES: FC(F)(F)c1ccc(Cl)c(Cl)c1
- Potency [1]: inactive
- outcome [4]: inactive
- Potency [5]: inactive
- outcome [6]: inactive
- outcome [7]: inactive
- Potency [8]: inactive
- Potency [9]: inactive
- outcome [10]: inactive

SMILES: O=C(O)c1cc(C(=O)O)cc(S(=O)(=O)O)c1
- Potency [1]: inactive
- outcome [4]: inactive
- Potency [5]: inactive
- outcome [6]: inactive
- outcome [7]: inactive
- Potency [8]: inactive
- Potency [9]: inactive
- outcome [10]: inactive

SMILES: CCCSc1ccc2nc(NC(=O)OC)[nH]c2c1
- Potency [1]: inactive
- outcome [4]: inactive
- outcome [6]: inactive
- outcome [7]: inactive
- Potency [8]: inactive
- Potency [9]: inactive
- outcome [10]: inactive

SMILES: NNc1nncc2ccccc12
- Potency [1]: inactive
- outcome [4]: inactive
- activity change, negative = cytotoxic [5]: 3.93% [at 15.8 µM]
- outcome [6]: inactive
- outcome [7]: inactive
- Potency [8]: inactive
- activity change, negative = cytotoxicity [9]: -0.186% [at 15.8 µM]
- outcome [10]: inactive

SMILES: c1c[nH]cn1
- Potency [1]: inactive
- outcome [4]: inactive
- Potency [5]: inactive
- outcome [6]: inactive
- outcome [7]: inactive
- Potency [8]: inactive
- outcome [10]: inactive

SMILES: Oc1cccc2ccccc12
- Potency [1]: inactive
- outcome [4]: inactive
- Potency [5]: inactive
- outcome [6]: inactive
- outcome [7]: inactive
- Potency [8]: inactive
- outcome [10]: inactive
